# Counter-ions that a name gives are not always drawn.
# Tested on: hsa-mir-6850 loop
# Experiment: normalised indicator fluorescence (fraction of RNA + indicator signal without compound); higher = less displacement of indicator (weaker competition)
# Settings: compound concentration: 5 uM; 30 min; indicator: TO-PRO-3 0.5 uM; RNA concentration: 0.5 uM
# Outline: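 For the displacement screen, RNA and a TO-PRO-1 or TO-PRO-3 indicator were held in 20 mM phosphate pH 7.0 with 20 mM NaCl and 80 mM KCl in 96-well plates. After adding 0.25 μL of each 1 mM DMSO stock (about 5 uM final) and waiting 30 min, fluorescence was measured on an Infinite 200 PRO with excitation at 485 or 620 nm. Each value is the mean of two independent experiments, expressed as blank-subtracted indicator fluorescence relative to the no-compound RNA-plus-indicator signal.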
row,SMILES,normalised indicator fluorescence
1,CC(=O)Oc1c(C)c(C)c2c(c1C)CCC(C)(CCC[C@H](C)CCC[C@H](C)CCCC(C)C)O2 (stereo not given in full) [Vitamin E Acetate],1.02
2,COc1nccnc1NS(=O)(=O)c1ccc(NC(=O)/C=C/c2ccc([N+](=O)[O-])s2)cc1 [Necrosulfonamide],1
3,CN(NC(=O)CC(=O)NN(C)C(=S)c1ccccc1)C(=S)c1ccccc1 [Elesclomol],1.02
4,O=c1ccc2ccc(O)cc2o1 [7-Hydroxycoumarin],1.05
5,O=C(O)/C=C/c1ccc(Cn2ccnc2)cc1 [Ozagrel hydrochloride],1.03
6,Fc1ccc(-c2nc3n(c2-c2ccncc2)CCS3)cc1,1.04
7,O=[N+]([O-])c1ccc(-c2nc(-c3ccc(F)cc3)c(-c3ccncc3)[nH]2)cc1,1.03
8,OC[C@H]1O[C@@H](Oc2ccc(O)cc2)[C@H](O)[C@@H](O)[C@@H]1O [Arbutin],1.07
9,COc1ccc(O)cc1 [4-Methoxyphenol],1.11
10,CCNC(=O)c1noc(-c2cc(C(C)C)c(O)cc2O)c1-c1ccc(CN2CCOCC2)cc1 [Luminespib],1.06
11,O=c1cc(-c2ccc(O)cc2)oc2cc(O)cc(O)c12 [Apigenin],1.06
12,O=C1O[C@H]([C@@H](O)CO)C(O)=C1O [L(+)-Ascorbic acid],1.06
13,O=c1ncn2nc(Sc3ccc(F)cc3F)ccc2c1-c1c(Cl)cccc1Cl [Neflamapimod],1.02
14,Cc1cccc(CC(=O)N2CCc3c2ccc(-c2cn(C)c4ncnc(N)c24)c3F)n1,0.993
15,CC(=O)O[C@H]1C[C@@]2(C)[C@@H](C[C@@H](O)[C@H]3[C@@]4(C)CC[C@@H](O)[C@@H](C)[C@@H]4CC[C@@]32C)/C1=C(\CCC=C(C)C)C(=O)O [Sodium fusidate],1.02
16,CC(=O)CCCCn1c(=O)c2c(ncn2C)n(C)c1=O [Pentoxifylline],0.997
17,Cc1c(C)c2c(c(C)c1O)CC[C@@](C)(CCC[C@H](C)CCC[C@H](C)CCCC(C)C)O2 [Vitamin E],1.03
18,O=C(NC(Cc1cc(=O)[nH]c2ccccc12)C(=O)O)c1ccc(Cl)cc1 (stereo not given) [Rebamipide],1.03

row,SMILES,normalised indicator fluorescence
1,NC(=O)c1ccc(N(C(N)=O)c2c(F)cccc2F)nc1-c1ccc(F)cc1F,1.03
2,CC(C)OC(=O)CCC/C=C\C[C@@H]1[C@@H](CC[C@@H](O)CCc2ccccc2)[C@H](O)C[C@@H]1O [Latanoprost],1.04
3,CCCC(C(=O)OCCN(CC)CC)(c1ccccc1)c1ccccc1 [Proadifen hydrochloride],1.02
4,COC1=C2C[C@@H](C)C[C@H](OC)[C@H](O)[C@@H](C)/C=C(\C)[C@H](OC(N)=O)[C@@H](OC)/C=C\C=C(/C)C(=O)NC(=CC1=O)C2=O [Geldanamycin],1.02
5,COc1ccc(C(=C2C(=O)Nc3ccccc32)c2ccc(OC)cc2)cc1,1.03
6,O=C1C[C@@H](c2ccc(O)cc2)Oc2cc(O)cc(O)c21 [Naringenin],1.02
7,[I-].[K+] [Potassium iodide],1.07
8,CO[C@H]1/C=C/O[C@@]2(C)Oc3c(C)c(O)c4c(c3C2=O)C2=NC3(CCN(CC(C)C)CC3)NC2=C(NC(=O)/C(C)=C\C=C\[C@H](C)[C@H](O)[C@@H](C)[C@@H](O)[C@@H](C)[C@H](OC(C)=O)[C@@H]1C)C4=O [Rifabutin],1.07
9,O=C(O)/C=C/c1ccc(Cn2ccnc2)cc1 [Ozagrel],1.03
10,CC1(C)OC(=O)C=C[C@]2(C)[C@H]3CC[C@@]4(C)[C@H](c5ccoc5)OC(=O)[C@H]5O[C@]54[C@]3(C)C(=O)C[C@@H]12 [Obacunone],1.05
11,NNC(=O)c1ccncc1 [Isoniazid],1.09
12,CC1=NN(c2ccccc2)C(=O)C1 [Edaravone],1.05
13,CC(C)(O)[C@@H]1CC[C@](C)([C@H]2[C@@H](O)C[C@@]3(C)[C@@H]4C[C@H](O)[C@H]5C(C)(C)[C@@H](O[C@@H]6OC[C@@H](O)[C@H](O)[C@H]6O[C@@H]6O[C@H](CO)[C@@H](O)[C@H](O)[C@H]6O)CC[C@@]56C[C@@]46CC[C@]23C)O1 [Astragaloside III],1.11
14,O=C(Nc1ccc2[nH]nc(-c3ccncc3)c2c1)[C@@H]1CCN(CC(=O)N2CCN(c3ccc(-c4ncccn4)cc3)CC2)C1,0.89
15,O=C(COc1ccc(Cl)cc1)NC1CCC(NC(=O)COc2ccc(Cl)cc2)CC1 (stereo not given),1.05
16,Oc1cc(O)c2c(c1)O[C@H](c1ccc(O)c(O)c1)[C@@H](O)C2 [Cianidanol],1.07
17,C[C@@H]1O[C@@H](O[C@@H]2[C@@H](O)[C@H](OCCc3ccc(O)c(O)c3)O[C@H](CO)[C@H]2OC(=O)/C=C/c2ccc(O)c(O)c2)[C@H](O)[C@H](O)[C@H]1O [Verbascoside],1.02

# From the supplement of paper PMC11865577
